42 molecules from PubChem BioAssay (NCI) can be followed below.

A short description of assay [1]: NCI Yeast Anticancer Drug Screen. Data for the rad50 strain (AID 155).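 Note: 0% = growth of vehicle-only cultures of the same strain.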 The conditions noted are these: S. cerevisiae rad50 strain growth inhibition; at 50.0 µM; stronger effect = higher value. In a few lines:
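DNA repair mutant yeast, compound exposure, growth read-out; inhibition is taken relative to vehicle.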

Assay [2] is described as follows: NCI Yeast Anticancer Drug Screen. Data for the mec2-1 strain (AID 157). The conditions noted are these: S. cerevisiae mec2-1 strain, at 50.0 µM, stronger effect = higher value. In a few lines: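 Cells of the genetically defined mec2-1 yeast strain are incubated with test compound. Inhibition of growth is calculated against vehicle-treated controls.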
The nature of assay [3]: NCI Yeast Anticancer Drug Screen. Data for the sgs1 mgt1 strain (AID 161).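 Note: 0% = growth of cultures given vehicle only.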 The conditions noted are these: S. cerevisiae sgs1 mgt1 strain, at 50.0 µM, stronger effect = higher value. In a few lines:
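Read-out: growth inhibition vs vehicle controls. Cells: mutant yeast strain deficient in DNA damage repair.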

The nature of assay [4]: NCI Yeast Anticancer Drug Screen. Data for the cln2 rad14 strain (AID 165).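 Note: 0% = growth equal to vehicle treated cultures.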 The conditions noted are these: S. cerevisiae cln2 rad14 strain, at 50.0 µM, stronger effect = higher value. In a few lines:
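The screen exposed genetically defined yeast (cln2 rad14) to test compounds and scored growth inhibition relative to vehicle-treated controls.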

The nature of assay [5]: NCI Yeast Anticancer Drug Screen. Data for the bub3 strain (AID 167). The conditions noted are these: S. cerevisiae bub3 mutant strain, at 50.0 µM, stronger effect = higher value. The procedure, abridged: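 In this screen, a yeast mutant lacking normal mitotic checkpoint function is challenged with compound. Relative growth versus vehicle gives the inhibition value.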
A short description of assay [6]: NCI Yeast Anticancer Drug Screen. Data for the mlh1 rad18 strain (AID 175). Conditions: S. cerevisiae mlh1 rad18 strain growth inhibition; at 50.0 µM; stronger effect = higher value. The procedure, abridged:
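Compound-treated yeast growth, normalised to vehicle controls. Strain bears defined DNA repair mutations.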

Structures are written as SMILES. About 79,000 compounds went through this panel and 15% of them were active in at least one assay; those are over-represented in the sample as a whole. A number with no mark means an inactive call. The source made the active and inactive calls. Cut-off read from the data, not from the text of the source: active = growth inhibition above about 70%; inactive = the rest.

For `N#CC(c1ccc(Cl)cc1)c1cccc(C(C#N)c2ccc(Cl)cc2)n1` (configuration not stated), the growth inhibition is 28.9% in assay [1]; 13.6% in assay [2]; 38% in assay [3]; 32.1% in assay [4]; 38.4% in assay [5]; 25.3% in assay [6].
Consider `Cc1[nH]c(=O)n2c(C)nnc2c1C(=O)Nc1cc(Cl)cc(Cl)c1`, for which the growth inhibition in assay [1] is 15.2%; in assay [2], -0.45%; in assay [3] it was 39%; in assay [4], 18.4%; in assay [5] it was 7.5%; in assay [6], 31.2%.
Turning to `N#CC12CC3CC(CC(C3)C1)C2`, the growth inhibition in assay [1] was -3.9%; in assay [2], -1.5%; in assay [3], -15%; in assay [4], -45%; in assay [5] it was -9.3%; in assay [6], 4.35%.
`O=S1(=O)C=C(c2ccccc2)C1`: the growth inhibition in assay [1] was -8.25%; in assay [2], -2.4%; in assay [3], -19.8%; in assay [4] it was -33.4%; in assay [5], 4.25%; in assay [6], 8.6%.
Take `Cc1ccc(S(=O)(=O)N2CCCC(=O)c3ccccc32)cc1`: the growth inhibition in assay [1] was -12.4%; in assay [2] it was 14.4%; in assay [3] it was -12.9%; in assay [4] it was 9.35%; in assay [5] it was 12.1%; in assay [6], 11.3%.
For the molecule `C=CCc1cc2c(cc1COC(C)=O)OCO2`, the growth inhibition was -35.7% in assay [1]; -17.9% in assay [2]; -15.4% in assay [3]; -36.5% in assay [4]; -10.6% in assay [5]; -28% in assay [6].
For the molecule `CCOC(=O)C1=C(Nc2ccc(F)cc2)C(=O)N(CC)C1`, the growth inhibition in assay [1] is 1.3%; in assay [2] it was -15.3%; in assay [3], 24.4%; in assay [4] it was -6.45%; in assay [5] it was 19.9%; in assay [6], 21.4%.
In the case of `CC(=O)OC1CC2CCCCC21` (configuration not stated), the growth inhibition is 10.6% in assay [1]; 7% in assay [2]; -0.6% in assay [3]; 37% in assay [4]; 13.8% in assay [5]; 2.3% in assay [6].
Consider `O=C(S)c1ccccc1Br`, for which the growth inhibition in assay [1] is 1.45%; in assay [2] it was 0%; in assay [3], 11.6%; in assay [4], -54.9%; in assay [5], -8%; in assay [6], 3.8%.
As to `NNC(=S)N/N=C/c1ccco1`, the growth inhibition in assay [1] is -9.6%; in assay [2], -9.7%; in assay [3] it was -29.4%; in assay [4], -19.2%; in assay [5], -8.7%; in assay [6], -14.2%.
As for `O=Cc1cc2c(cc1-c1c(C=O)ccc3c1OCO3)OCO2`, the growth inhibition is 58.2% in assay [1]; 27.2% in assay [2]; 46.9% in assay [3]; 18.6% in assay [4]; 30.9% in assay [5]; 26.6% in assay [6].
`Cc1cc2c(c(O)c1-c1c(C)cc(O)c3c1C(=O)C=CC3=O)C(=O)C=CC2=O`: the growth inhibition in assay [1] was -7.1%; in assay [2] it was -43.4%; in assay [3] it was -8.5%; in assay [4], -0.2%; in assay [5], -27.9%; in assay [6] it was -43.2%.
For `Cc1ccc(S(=O)(=O)OI(O)CC(F)(F)F)cc1`, the growth inhibition in assay [1] was -39.1%; in assay [2] it was 15.5%; in assay [3], -2.5%; in assay [4] it was -2.05%; in assay [5], 6.5%; in assay [6] it was 25.9%.
For the molecule `CSCCCCCCSC`, the growth inhibition in assay [1] is -0.1%; in assay [2] it was 5.1%; in assay [3], -2.75%; in assay [4], -27.8%; in assay [5], -5.35%; in assay [6] it was 5.9%.
As for `CC(=O)Nc1cccc([N+](=O)[O-])c1`, the growth inhibition in assay [1] was 8.25%; in assay [2] it was -10.3%; in assay [3], 8.65%; in assay [4], -7.85%; in assay [5], -2.7%; in assay [6], -19.6%.
For the molecule `CCCCCCCCCCCCCOCC(=O)OC`, the growth inhibition in assay [1] is -0.75%; in assay [2], 20.8%; in assay [3], -4.9%; in assay [4], -29%; in assay [5], 12.9%; in assay [6] it was 1.6%.
Consider `N#CCSc1c(-c2ccccc2)c(=O)n(-c2ccccc2)c(=S)n1-c1ccccc1`, for which the growth inhibition in assay [1] is 20.7%; in assay [2], -17.9%; in assay [3] it was -2.3%; in assay [4], -16.8%; in assay [5], -20.6%; in assay [6], -0.65%.
As to `CC1C(=O)OC(C)(C)C1(C)C` (configuration not stated), the growth inhibition is 22.4% in assay [1]; -16.3% in assay [2]; 4.75% in assay [3]; -41.6% in assay [4]; 0.2% in assay [5]; -10.4% in assay [6].
With `CS(=O)(=O)N(CCC#N)c1ccc(C=O)cc1`, the growth inhibition in assay [1] is 20.4%; in assay [2], -24.7%; in assay [3], -7.4%; in assay [4], -8.1%; in assay [5] it was -12.2%; in assay [6] it was 7%.
In the case of `CC1CCc2nc(N)sc2C1` (configuration not stated), the growth inhibition in assay [1] is 14.4%; in assay [2] it was 11.9%; in assay [3], 18.9%; in assay [4], 8.35%; in assay [5] it was 1.1%; in assay [6] it was 5.9%.
`Cc1ccc(S(=O)(=O)NN=C2CCCCCCCCCCC2)cc1`: the growth inhibition was -8.35% in assay [1]; -21.4% in assay [2]; -7.75% in assay [3]; 7.45% in assay [4]; 9.05% in assay [5]; -1.8% in assay [6].
Consider `c1c[nH]c(C2Nc3ccccc3CO2)c1` (configuration not stated), for which the growth inhibition in assay [1] is -11.4%; in assay [2], -13.2%; in assay [3], -18.9%; in assay [4], -22.6%; in assay [5], 1.3%; in assay [6], 9.85%.
Consider `Cc1ccc2c(c1)C(C(C)C)CCC2(C)C` (configuration not stated), for which the growth inhibition is 5.3% in assay [1]; -8.1% in assay [2]; 2.95% in assay [3]; 4.85% in assay [4]; -0.6% in assay [5]; 0.7% in assay [6].
For `NC(N)=NCCCS`, the growth inhibition in assay [1] was 11.9%; in assay [2], 11.3%; in assay [3], 14.3%; in assay [4] it was -7.8%; in assay [5], 4.15%; in assay [6] it was 7.05%.
As for `Cc1cccc(C(=O)NCC(=O)O)c1`, the growth inhibition is -13.8% in assay [1]; -3.7% in assay [2]; -9.9% in assay [3]; -85.5% in assay [4]; 4.5% in assay [5]; -9.7% in assay [6].
`CCN(c1ccccc1)S(=O)(=O)c1ccccc1N`: the growth inhibition in assay [1] is -0.75%; in assay [2] it was -13.2%; in assay [3], 10.7%; in assay [4], 14.4%; in assay [5], -3.6%; in assay [6] it was -0.4%.
In the case of `CC(C)=CCC(OC(=O)C=C(C)C)c1cc(O)c2c(O)ccc(O)c2c1O.[Mn]` (configuration not stated), the growth inhibition in assay [1] is 36.1%; in assay [2], 47.2%; in assay [3] it was 25.4%; in assay [4], 54.1%; in assay [5], 46%; in assay [6], 87.3% (active).
As to `O=C1NC(=O)C(F)(F)C1(F)F`, the growth inhibition was 4.9% in assay [1]; 7.3% in assay [2]; -6.45% in assay [3]; -1.1% in assay [4]; 0.25% in assay [5]; 4.35% in assay [6].
`C#CCOCCCC(=O)O`: the growth inhibition is 6.95% in assay [1]; -8.2% in assay [2]; 0.6% in assay [3]; 0.3% in assay [4]; 16.2% in assay [5]; 11.7% in assay [6].
As to `O=C(CC1CCCCC1)OCC1CCCO1` (configuration not stated), the growth inhibition is -7.1% in assay [1]; -25.6% in assay [2]; -18.4% in assay [3]; -4.15% in assay [4]; -6.95% in assay [5]; 4.55% in assay [6].
Turning to `FC(F)(F)c1cccc(NC(=S)N2CCOCC2)c1`, the growth inhibition in assay [1] was 0.35%; in assay [2], -2%; in assay [3] it was 1.05%; in assay [4], -4.2%; in assay [5], 0.3%; in assay [6] it was -11.7%.
As for `Cc1cccc(C)c1N1C(=O)C2c3[nH]c4ccccc4c3C3CCC(C(C)(C)C)CC3C2C1=O` (configuration not stated), the growth inhibition in assay [1] is 37.7%; in assay [2] it was 11.4%; in assay [3], 28.2%; in assay [4], 1.8%; in assay [5], 3.4%; in assay [6] it was 18.1%.
With `CC(=O)CC(=O)OC1CC(C)CCC1C(C)C` (configuration not stated), the growth inhibition is 12.2% in assay [1]; -24.4% in assay [2]; -6.25% in assay [3]; 15.3% in assay [4]; -26.1% in assay [5]; 23.1% in assay [6].
Turning to `NCC(=O)N1CCCC1C(=O)O` (configuration not stated), the growth inhibition was -9.8% in assay [1]; -6.3% in assay [2]; -0.7% in assay [3]; -24.4% in assay [4]; 0.05% in assay [5]; -6.2% in assay [6].
`CCCCCCn1ncc(=O)[nH]c1=O`: the growth inhibition is 4.2% in assay [1]; -6.7% in assay [2]; 2.75% in assay [3]; -40.8% in assay [4]; 6.6% in assay [5]; 8.9% in assay [6].
For `COc1ccc(Cl)c(C(=O)O)c1`, the growth inhibition is 19.1% in assay [1]; 6.9% in assay [2]; 4.1% in assay [3]; 21.4% in assay [4]; 6.85% in assay [5]; 28.4% in assay [6].
For the molecule `COc1cc2nncc(Sc3cnnc4ccccc34)c2cc1OC`, the growth inhibition is 19.1% in assay [1]; 29.6% in assay [2]; 18.6% in assay [3]; 13.3% in assay [4]; 36% in assay [5]; 35.6% in assay [6].
`O=C(COc1ccc(Cl)cc1Cl)Nc1ccc2ccccc2c1`: the growth inhibition is 49.4% in assay [1]; 46% in assay [2]; 59.4% in assay [3]; 18.9% in assay [4]; 54.5% in assay [5]; 36.7% in assay [6].
On to `Cc1ccc(NC(=O)C(=O)Cc2cc[n+]([O-])cc2)cc1`, for which the growth inhibition is -1.9% in assay [1]; -1.5% in assay [2]; 11.9% in assay [3]; 7.6% in assay [4]; 3.55% in assay [5]; 4.05% in assay [6].
On to `Cc1cc2c(C)nn(Cc3ccccc3)c2c(C(=O)O)c1C`, for which the growth inhibition is 10.6% in assay [1]; 7.05% in assay [2]; 1.15% in assay [3]; 2.95% in assay [4]; 9.95% in assay [5]; 26.8% in assay [6].
For the molecule `COC(=O)C1C(=O)C2OC1C1OC(C)(C)OC21` (configuration not stated), the growth inhibition was 7.75% in assay [1]; -12.1% in assay [2]; -12.1% in assay [3]; -52.4% in assay [4]; 1.7% in assay [5]; -0.95% in assay [6].
For `CCOc1ccc2c(c1)nc1ccccc1[n+]2C`, the growth inhibition was 21.6% in assay [1]; 15.4% in assay [2]; 22% in assay [3]; 25.5% in assay [4]; 52.4% in assay [5]; 39.9% in assay [6].
